# Values of other authors, collected in PubChem BioAssay AID977608.
# Hit rate of the full screen: of about 4,300 compounds, about 4,300 (100%) were called active. Cut-off not given; nearly all actives show IC50 up to about 1400 µM. The set was probably picked from earlier hits. The list shows a part of the results.
# Test: protein-ligand inhibition affinities from structures – PDB-derived complexes (AID 977608)
smiles,measurement,setting,value
CC(C)Oc1ccc(-c2ccnc(NC([P+](O)(O)O)[P+](O)(O)O)c2)cc1,IC50,"literature IC50, protein: human farnesyl pyrophosphate synthase (FPPS), PDB entry 4h5c",0.028 µM (active)
C[C@H](CC(=O)O)C1NN(C)C2N=C(N)NC(=O)C2C1O (some centres not stated),IC50,"literature IC50, protein: Dihydropteroate Synthase, PDB entry 4d9p",145 µM (active)
COc1ccc(C(=O)CCC(=O)O)c(O)c1,IC50,"literature IC50, protein: Orotidine 5'-phosphate decarboxylase, PDB entry 3vi2",170 µM (active)
CN1CCN(c2ccc(-c3ccncc3-c3cc(F)c(O)c(F)c3)cc2)CC1,IC50,"literature IC50, protein: Ribosomal protein S6 kinase alpha-3 RSK2, PDB entry 4nus",0.005 µM (active)
CCCn1cnc2c1c(=O)n(CCCCC(C)=O)c(=O)n2C,IC50,"literature IC50, protein: Chitinase A(W275G mutant), PDB entry 3as2",360 µM (active)
CC[C@H](C)[C@H](NC(C)=O)C(=O)N[C@@H](Cc1ccc(O)cc1)C(=O)N[C@@H](Cc1ccc(O)cc1)[P+](O)(O)O,IC50,"literature IC50, protein: Human testis angiotensin converting enzyme, PDB entry 4bzr",0.025 µM (active)
O=C(NCc1cccc(O)c1)Nc1nc(-c2ccncc2)cs1,IC50,"literature IC50, protein: Rho-associated protein kinase 1, PDB entry 3twj",0.0145 µM (active)
C[C@@H]1COC[C@@H](C)[N+]1=C1CC(=O)N2CC[C@@H](C(F)(F)F)[N+](Cc3ccc(Cl)s3)=C2N1,IC50,"literature IC50, protein: PHOSPHATIDYLINOSITOL 3-KINASE CATALYTIC SUBUNIT TYPE 3 Vsp34, PDB entry 4uwk",0.001 µM (active)
CC(C)OCC[N+]1=C2NC(=[N+]3CCOCC3)CC(=O)N2CC[C@H]1C(F)(F)F,IC50,"literature IC50, protein: PHOSPHATIDYLINOSITOL 3-KINASE CATALYTIC SUBUNIT TYPE 3 Vsp34, PDB entry 4uwg",0.007 µM (active)
O/N=C/c1ccc(O)cc1,IC50,"literature IC50, protein: Macrophage Migration Inhibitory Factor (MIF), PDB entry 2ooz",7 µM (active)
CC(C)[C@H]1[C@H](C(=O)N2CCC[C@H]2C(=O)N(C)C)SC2=N[C@@](C)(c3ccc(Cl)cc3)[C@@H](c3ccc(Cl)cc3)N21,IC50,"literature IC50, protein: E3 ubiquitin-protein ligase Mdm2, PDB entry 3vzv",0.0092 µM (active)
CC(C)C[C@H](N[P+](O)(O)O[C@@H]1O[C@@H](C)[C@H](O)[C@@H](O)[C@H]1O)C(=O)N[C@@H](Cc1c[nH]c2ccccc12)C(=O)O,IC50,"literature IC50, protein: human neutral endopeptidase (Neprilysin), PDB entry 1dmt",0.002 µM (active)
O=C1N=C(c2ccccc2)C=CC1O (configuration not stated),IC50,"literature IC50, protein: Polymerase PA, PDB entry 4m5o",0.38 µM (active)
Nc1csc2nccnc12,IC50,"literature IC50, protein: Dengue virus 3 non-structural protein 5, PDB entry 4ctk",10000 µM (active)
O[C@@H]1[C@@H](CO[P+](O)(O)O)O[C@](O)(CO[P+](O)(O)O)[C@H]1O,IC50,"literature IC50, PDB entry 4fxf",6.5 µM (active)
CCN1CCN(C(=O)N[C@@H](C(=O)N[C@H](C(=O)O)[C@H]2N[C@@H](C(=O)O)C(C)(C)S2)c2ccccc2)C(=O)C1=O,IC50,"literature IC50, protein: Penicillin-binding protein 3, PDB entry 4kqq",126 µM (active)
same,IC50,"literature IC50, protein: Penicillin-binding protein 3, PDB entry 4kqr",126 µM (active)
CCN1CCN(C(=O)N[C@@H](C(=O)N[C@H](C=O)[C@@H]2N[C@@H](C(=O)O)C(C)(C)S2)c2ccccc2)C(=O)C1=O,IC50,"literature IC50, protein: Penicillin-binding protein 3, PDB entry 4kqo",0.166 µM (active)
CC(=O)Nc1cc(Oc2ccc3c(ccn3C(=O)Nc3ccc(CN4CCN(C)CC4)c(C(F)(F)F)c3)c2)ncn1,IC50,"literature IC50, protein: Tyrosine-protein kinase JAK2, PDB entry 3ugc",0.947 µM (active)
N#C[C@@H](Cc1cccc(C(=O)c2c[nH]c3ncccc23)c1)C(N)=O,IC50,"literature IC50, protein: Ribosomal protein S6 kinase alpha-3, PDB entry 4jg7",0.12 µM (active)
O=C(N[C@H]1CCCCCCC[C@@H]2C[C@@]2(C(=O)NS(=O)(=O)C2CC2)NC(=O)[C@@H]2C[C@@H](OC(=O)N3CCc4ccccc4C3)CN2C1=O)OC1CCCC1,IC50,"literature IC50, protein: Serine protease NS3, PDB entry 4ktc",0.001 µM (active)
CCCCC[C@H](CC(=O)NO)C(=O)N[C@H](C(=O)N1CCC[C@H]1C(=O)O)C(C)C,IC50,"literature IC50, protein: Peptide Deformylase from Staphylococcus aureus, PDB entry 1q1y",0.02 µM (active)
